Rows were chosen to be rich in hits. Some 4% of all compounds tested hit in one or more screens of this group.
Mtb betalactam: beta-lactam sensitization of Mtb H37Rv | 0.27% of 330,000 active | inhibition, % at 25 µM | AID 434955 | M. tuberculosis H37Rv growth with meropenem, percent inhibition; call rule not given here;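 note: growth measured after seven days incubation then overnight dye step; 0% = bacteria only wells and 100% = bacteria with antibiotic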
RecA splice inh: Mtb RecA intein splicing inhibition. 0.75% of 290,000 active. cell-free RecA intein splicing, fluorescence. P9WHJ3. inhibition, % (test concentration not listed); in the data active = inhibition above about 30%; inconclusive = no clear call, values can overlap the other calls;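 note: 0% = vehicle wells and 100% = reference inhibitor control wells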
Target sequence (P9WHJ3 whole entry, looked up, canonical isoform): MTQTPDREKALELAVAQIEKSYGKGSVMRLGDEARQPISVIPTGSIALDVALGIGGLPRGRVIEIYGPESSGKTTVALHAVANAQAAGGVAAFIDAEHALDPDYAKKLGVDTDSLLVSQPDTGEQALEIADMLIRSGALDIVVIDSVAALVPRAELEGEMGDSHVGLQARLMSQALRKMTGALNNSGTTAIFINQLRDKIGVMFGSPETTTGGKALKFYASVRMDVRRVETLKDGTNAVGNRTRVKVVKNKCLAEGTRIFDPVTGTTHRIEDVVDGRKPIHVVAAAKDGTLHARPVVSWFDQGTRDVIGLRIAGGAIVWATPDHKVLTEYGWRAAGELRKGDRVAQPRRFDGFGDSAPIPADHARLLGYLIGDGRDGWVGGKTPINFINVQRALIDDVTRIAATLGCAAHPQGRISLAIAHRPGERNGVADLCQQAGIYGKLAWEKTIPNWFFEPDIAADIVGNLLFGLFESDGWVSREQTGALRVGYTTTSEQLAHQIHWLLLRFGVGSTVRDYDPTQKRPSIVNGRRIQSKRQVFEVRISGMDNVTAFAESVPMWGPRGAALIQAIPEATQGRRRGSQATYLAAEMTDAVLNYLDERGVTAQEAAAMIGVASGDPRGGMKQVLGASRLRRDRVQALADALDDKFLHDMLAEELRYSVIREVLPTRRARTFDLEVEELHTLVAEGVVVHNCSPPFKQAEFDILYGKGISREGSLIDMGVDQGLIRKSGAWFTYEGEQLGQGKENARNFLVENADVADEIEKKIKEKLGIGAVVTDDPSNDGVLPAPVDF
Mtb FBA inh: inhibits M. tuberculosis FBA enzyme; P9WQA3; purified M. tuberculosis FBA, fluorescence read-out; inhibition, % at 1 µM; 2.3% of 360,000 active;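 note: 0% = vehicle and 100% = reference inhibitor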
GDH-TPI counter-1: inhibits GDH-TPI coupling enzymes, artifact for Mtb FBA screen. 1.2% of 360,000 active. inhibition, % at 4.8 µM. AID 588335. GDH-TPI coupled enzyme counterscreen, NADH absorbance; in the data active = inhibition above about 30%;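 note: 0% = DMSO wells and 100% = wells lacking the enzyme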
Mtb UGM inh: blocks M. tuberculosis UGM enzyme. purified UGM, fluorescence polarization probe displacement. P9WIQ1. AID 504406. 0.06% of 320,000 active. inhibition, % at 10 µM; in the data active = inhibition above about 10%, passing the limit was not always enough; inconclusive = no clear call, values can overlap the other calls
Rv3671c protease: inhibitors of M. tuberculosis serine protease Rv3671c; inhibition, % at 5.96 µM; 0.048% of 320,000 active; in the data active = inhibition above about 38%;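 note: extracellular domain of Rv3671c used as enzyme; 0% = enzyme with DMSO and 100% = no enzyme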
Mtb FBA inh conf: confirmation of M. tuberculosis fructose-bisphosphate aldolase inhibitors; inhibition, % at 1 µM; 78% of 5,600 active; shares compounds with Mtb FBA inh; purified M. tuberculosis FBA, fluorescence read-out;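 note: 0% = vehicle wells and 100% = reference inhibitor wells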
GDH-TPI counter-2: GDH-TPI inhibition counter-screen for FBA inhibitors | inhibition, % at 1 µM | 81% of 5,600 active | GDH-TPI coupled enzyme counterscreen, fluorescence | shares compounds with Mtb FBA inh; in the data active = inhibition above about 10%
* hit, by the source's call. Cut-off read from the data, not from the text of the source, unless noted: active = inhibition above about 27%; inactive = the rest.

For CCOCCCN(Cc1ccco1)C(=O)c1cc2c(=O)[nH]c3ccc(C)cc3c2s1 the results were Mtb betalactam -3, RecA splice inh 1, Mtb FBA inh 32*, GDH-TPI counter-1 21, Mtb UGM inh 2, Rv3671c protease -5, Mtb FBA inh conf 8 and GDH-TPI counter-2 -4.
`C(=N\n1cnnc1)/c1nc2ccccc2[nH]1` gave Mtb betalactam -4, RecA splice inh -1, Mtb FBA inh 74*, GDH-TPI counter-1 20, Mtb UGM inh -2, Rv3671c protease -3, Mtb FBA inh conf 60* and GDH-TPI counter-2 49*.
For Cc1ccn2c(c1)nc(=O)c1cc(S(=O)(=O)N3CCOCC3)ccc12 the results were Mtb betalactam 4, RecA splice inh 0, Mtb FBA inh 79*, GDH-TPI counter-1 10, Mtb UGM inh 0, Rv3671c protease 3, Mtb FBA inh conf 153* and GDH-TPI counter-2 109*.
Screening Cc1ccc(C2C(=O)c3ccccc3C2=O)cc1 returned Mtb betalactam 2, RecA splice inh 4, Mtb FBA inh -2, GDH-TPI counter-1 4, Mtb UGM inh 0 and Rv3671c protease -3.
`COc1ccc(NC(=O)CSc2nc(O)cc(=O)n2-c2ccc(OC)cc2)cc1` gave Mtb betalactam 4, Mtb FBA inh -2, GDH-TPI counter-1 -8, Mtb UGM inh 7 and Rv3671c protease -50.
Cc1ccc2nc(-c3ccc(NC(=O)CN4CCN(C(=O)c5ccco5)CC4)cc3)sc2c1 was read as Mtb betalactam 10, RecA splice inh -2, Mtb FBA inh 46*, GDH-TPI counter-1 24, Mtb UGM inh 3, Rv3671c protease -11, Mtb FBA inh conf active and GDH-TPI counter-2 active.
Screening Cc1nn(-c2ccccc2)c(C)c1C(=O)OCC(=O)N(C)C1CCS(=O)(=O)C1 (configuration not stated) returned Mtb betalactam -7, Mtb FBA inh -1, GDH-TPI counter-1 7, Mtb UGM inh -5 and Rv3671c protease -13.
`Cc1cc(/C=C(\C#N)C(=O)NCc2ccccc2)cc(C)c1O` gave Mtb betalactam -10, RecA splice inh 1, Mtb FBA inh -14, GDH-TPI counter-1 7, Mtb UGM inh 0 and Rv3671c protease -8.
Cc1ccc(-c2nc3ccc(C)cn3c2CC(=O)N(C)C)cc1 was read as Mtb betalactam 3, RecA splice inh -4, Mtb FBA inh 52*, GDH-TPI counter-1 1, Mtb UGM inh -1, Rv3671c protease -3, Mtb FBA inh conf 56* and GDH-TPI counter-2 47*.
`N#Cc1ccc(-c2ccc(F)cc2)nc1Oc1ccc(Cl)c(Cl)c1` gave Mtb betalactam 9, RecA splice inh 2, Mtb FBA inh 2, GDH-TPI counter-1 -4, Mtb UGM inh -2 and Rv3671c protease -3.
Cc1csc(NC(=O)c2cc(-c3ccccc3)nc3ccccc23)n1 was read as Mtb betalactam 95, RecA splice inh 14, Mtb FBA inh 1, GDH-TPI counter-1 21, Mtb UGM inh -1 and Rv3671c protease -28.
For O=[N+]([O-])c1cc(S(=O)(=O)N2CCCCCC2)ccc1F the results were Mtb betalactam 54, Mtb FBA inh -6, GDH-TPI counter-1 8, Mtb UGM inh -1 and Rv3671c protease -6.
For OC1CCCN(CC(O)COC(c2ccc(F)cc2)c2ccc(F)cc2)C1 (configuration not stated) the results were Mtb betalactam 5, RecA splice inh 0, Mtb FBA inh 8, GDH-TPI counter-1 1, Mtb UGM inh 1 and Rv3671c protease 0.
Screening Cc1ccc(N2C(N)=NC(N)=NC2(C)C)c(C)c1 returned Mtb betalactam 3, RecA splice inh -1, Mtb FBA inh 0, GDH-TPI counter-1 -5, Mtb UGM inh -3 and Rv3671c protease 4.
For COc1ccc(CCNC(=O)C2CCN(C(=O)c3ccccc3C)CC2)cc1 the results were Mtb betalactam 3, RecA splice inh -1, Mtb FBA inh 49*, GDH-TPI counter-1 6, Mtb UGM inh -1, Rv3671c protease 7, Mtb FBA inh conf -4 and GDH-TPI counter-2 -4.
Cc1ccc(-c2nc(C#N)c(NCCN3CCCCC3)o2)cc1 was read as Mtb betalactam -10, Mtb FBA inh 94*, GDH-TPI counter-1 16, Mtb UGM inh 0, Rv3671c protease 2, Mtb FBA inh conf 170* and GDH-TPI counter-2 121*.
`CCCCCNc1nc2sc3c(c2c(=O)n1-c1cccc(Cl)c1)CCN(C)C3` gave Mtb betalactam 1, RecA splice inh -5, Mtb FBA inh 52*, GDH-TPI counter-1 21, Mtb UGM inh 2, Rv3671c protease -7, Mtb FBA inh conf 109* and GDH-TPI counter-2 89*.
CCc1ccccc1N(C(=O)c1snc(C(N)=O)c1N)C(C(=O)NCC1CCCO1)c1ccc(C)o1 (configuration not stated) was read as Mtb betalactam 3, RecA splice inh 2, Mtb FBA inh 49*, GDH-TPI counter-1 9, Mtb UGM inh -1, Rv3671c protease -7, Mtb FBA inh conf 10 and GDH-TPI counter-2 -3.
For COc1ccc2sc(-c3ccc(SC)cc3)c(C#CCO)c2c1 the results were Mtb betalactam 43, Mtb FBA inh 27, GDH-TPI counter-1 16, Mtb UGM inh 5 and Rv3671c protease -32.
c1csc(-c2nc3c4ccccc4c4ccccc4c3[nH]2)c1 was read as Mtb betalactam 4, RecA splice inh 13, Mtb FBA inh 58*, GDH-TPI counter-1 7, Mtb UGM inh -1, Rv3671c protease -39, Mtb FBA inh conf active and GDH-TPI counter-2 active.
Nc1c(C(=O)NCc2ccccc2)c2nc3ccccc3nc2n1CCCN1CCOCC1 was read as Mtb betalactam 99, RecA splice inh -384, Mtb FBA inh 58*, GDH-TPI counter-1 8, Mtb UGM inh -1, Rv3671c protease 8, Mtb FBA inh conf 146* and GDH-TPI counter-2 114*.
CCNC(=S)Nc1ccc2c(c1)c(=O)n(C)n2Cc1cccc(C(F)(F)F)c1 was read as Mtb FBA inh 80*, GDH-TPI counter-1 3, Mtb FBA inh conf 190* and GDH-TPI counter-2 150*.
Screening CCC(C)NCCOCCOc1ccc(C)cc1Br (configuration not stated) returned Mtb betalactam -5, RecA splice inh -2, Mtb FBA inh 4, GDH-TPI counter-1 8, Mtb UGM inh 2 and Rv3671c protease 2.
Cc1cc2nc(-c3ccc(SCC(=O)N4CCN(C(=O)c5ccco5)CC4)nc3)[nH]c2cc1C was read as Mtb betalactam 68, RecA splice inh 4, Mtb FBA inh 35*, GDH-TPI counter-1 48*, Mtb UGM inh 1, Rv3671c protease -8, Mtb FBA inh conf 44* and GDH-TPI counter-2 27*.
